{
  "source": "ChEMBL document CHEMBL3433997",
  "about": "“St. Jude Leishmania screening dataset” (2016)",
  "data": [
    {"target": "Glucose transporter (Leishmania mexicana) (UniProt O61059)", "assay": "ST_JUDE_LEISH: Cytotoxicity at 2uM final concentration against transgenic Leishmania Mexicana promastigotes LmGT2 that are glucose transport deficient and complemented with the L. Mexicana glucose transporter 2. Activity is measured by DNA content using SYBR green in vitro", "type": "functional", "units": {"inhibition": "%"}, "values": [
      {"smiles": "CN(C)c1ccc(C=Cc2nc(=O)c3ccccc3o2)cc1", "inhibition": 0.74},
      {"smiles": "CCNc1cc(CCCC(=O)OCC)nc(Nc2ccc(C)cc2)n1", "inhibition": 10.3},
      {"smiles": "Cc1nnc2c(NC(=O)NC(C)C)cc3cc(-c4ccc(CN5CCCCC5)cc4)ccc3n12", "inhibition": 11},
      {"smiles": "COc1cc(NC(=O)/C=C/c2cc(F)cc(F)c2F)cc(OCCN2CCN(CCN3CCOCC3)CC2)c1", "inhibition": 2.54},
      {"smiles": "COc1cccc(CCNCCCCCCNCCc2ccc(Cl)cc2)c1", "inhibition": 2.55},
      {"smiles": "CCCCCCCN1CC[C@@H](CCCc2ccnc3ccc(OCCCCN/C(N)=N/O)cc23)[C@@H](CC)C1", "inhibition": 2.04},
      {"smiles": "CN1CCN(CCCNCc2cccc(-c3ccc(CNCCc4ccccc4)cc3)c2)CC1", "inhibition": 1.49},
      {"smiles": "CS(=O)(=O)Nc1ccc(-c2ccc3ccnc(N)c3c2)cc1", "inhibition": 6.67},
      {"smiles": "COc1ccc2nccc(NCC3(O)CCC(NCc4ccc5c(n4)NC(=O)CS5)CC3)c2n1", "note": "(stereo unspecified)", "inhibition": 4.28},
      {"smiles": "Cc1ccc2[nH]c(C)cc(=NN=Cc3cccc(F)c3)c2c1", "inhibition": 3.38},
      {"smiles": "CN(C)CCN1CCN(Cc2cccc(-c3csc(-c4nc5ccccc5[nH]4)c3)c2)CC1", "inhibition": 2.16},
      {"smiles": "CN1CCCC(CN2CCN(Cc3cccc(-c4csc(-c5nc6ccccc6[nH]5)c4)c3)CC2)C1", "note": "(stereo unspecified)", "inhibition": 1.91},
      {"smiles": "COc1cc(NC(=O)c2ccc3oc4ccccc4c3c2)ccc1OCCN1CCCCC1", "inhibition": 0.62},
      {"smiles": "COc1ccccc1CN1CCC(NC(=O)c2ccc(-c3cccc(Cl)c3)s2)CC1", "inhibition": 2.23},
      {"smiles": "CCOc1ccc2[nH]c(C)cc(=NN=Cc3ccccc3F)c2c1", "inhibition": 3.86},
      {"smiles": "CC(=O)Nc1cccc(C(=O)Nc2ccc(-c3cccc(-c4nc5cc(C(F)(F)F)ccc5[nH]4)c3)cc2)c1", "inhibition": -0.69}
    ]}
  ]
}
